These results are taken from paper PMC5700166.

Common to all, as to assay: protein-binding microarray (PBM); PBM: ~300 nM protein, 6 mM HEPES pH 7.8, 80 mM KCl, 0.5 mM EDTA, 0.5 mM EGTA, 6% glycerol, 35 ng/ul poly-dIdC, 1% milk, 1 h, room temperature; Ap Aiptasia and Nv Nematostella (sea anemones) / Co Capsaspora / Aq Amphimedon (sponge) / Dm Drosophila / Hu human; RHD is the Rel homology domain; high values mean tight binding
Holding throughout (conditions): dsDNA, one strand shown

One assay has as its target T1, GST-Ap-NF-kB RHD (Exaiptasia pallida (Aiptasia), UniProt A0A913YAJ5 2-422).
T1 sequence: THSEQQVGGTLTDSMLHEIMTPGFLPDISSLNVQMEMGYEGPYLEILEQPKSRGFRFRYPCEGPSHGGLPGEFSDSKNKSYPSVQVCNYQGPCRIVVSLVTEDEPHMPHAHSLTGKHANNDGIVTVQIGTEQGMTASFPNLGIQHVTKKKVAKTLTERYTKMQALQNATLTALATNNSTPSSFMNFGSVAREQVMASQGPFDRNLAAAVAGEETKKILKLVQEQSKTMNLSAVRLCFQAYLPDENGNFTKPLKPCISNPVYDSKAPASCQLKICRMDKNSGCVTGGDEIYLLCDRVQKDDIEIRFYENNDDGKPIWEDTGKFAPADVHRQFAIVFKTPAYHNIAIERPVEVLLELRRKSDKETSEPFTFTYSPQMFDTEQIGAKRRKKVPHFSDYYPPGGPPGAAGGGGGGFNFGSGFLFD

The target of assay [1] is T2, GST-Nv-NF-kB (Cys allele) (Nematostella vectensis, UniProt E5G601 2-411).
T2 sequence: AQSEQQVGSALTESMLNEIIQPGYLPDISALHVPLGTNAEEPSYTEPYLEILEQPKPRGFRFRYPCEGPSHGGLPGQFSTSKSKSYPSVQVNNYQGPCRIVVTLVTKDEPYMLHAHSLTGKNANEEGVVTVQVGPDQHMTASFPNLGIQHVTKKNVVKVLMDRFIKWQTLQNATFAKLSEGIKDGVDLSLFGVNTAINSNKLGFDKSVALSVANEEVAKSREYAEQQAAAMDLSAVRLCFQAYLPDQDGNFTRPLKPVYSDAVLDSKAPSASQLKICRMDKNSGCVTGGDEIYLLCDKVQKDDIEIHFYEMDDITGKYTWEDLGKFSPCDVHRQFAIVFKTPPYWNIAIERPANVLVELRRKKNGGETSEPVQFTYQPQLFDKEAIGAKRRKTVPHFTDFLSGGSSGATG

A further assay concerns the target T3, GST-Co-NF-kB (Capsaspora owczarzaki, UniProt F1ARL5 200-546).
T3 sequence: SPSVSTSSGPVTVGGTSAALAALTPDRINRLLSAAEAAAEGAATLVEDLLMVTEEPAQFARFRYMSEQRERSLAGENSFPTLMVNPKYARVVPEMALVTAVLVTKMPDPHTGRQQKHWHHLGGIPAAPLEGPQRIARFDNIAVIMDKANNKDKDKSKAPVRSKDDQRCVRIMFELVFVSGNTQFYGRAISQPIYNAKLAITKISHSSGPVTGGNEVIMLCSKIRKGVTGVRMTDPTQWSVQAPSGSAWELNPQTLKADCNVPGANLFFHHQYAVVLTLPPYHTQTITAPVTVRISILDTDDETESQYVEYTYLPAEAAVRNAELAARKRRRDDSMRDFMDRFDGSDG

Another assay addresses T4, GST-Dm-Relish (Drosophila melanogaster, UniProt Q94527 99-473).
T4 sequence: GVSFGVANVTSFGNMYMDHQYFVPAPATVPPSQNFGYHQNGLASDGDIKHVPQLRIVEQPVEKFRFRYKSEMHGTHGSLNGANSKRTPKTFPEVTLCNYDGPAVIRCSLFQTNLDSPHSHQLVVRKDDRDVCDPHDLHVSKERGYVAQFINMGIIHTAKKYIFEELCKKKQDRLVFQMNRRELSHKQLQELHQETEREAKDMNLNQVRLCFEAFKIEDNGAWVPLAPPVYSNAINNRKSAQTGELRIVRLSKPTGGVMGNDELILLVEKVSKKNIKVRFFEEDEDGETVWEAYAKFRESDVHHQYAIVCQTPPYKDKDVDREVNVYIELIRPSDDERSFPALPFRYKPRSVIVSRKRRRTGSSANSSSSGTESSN

A further assay concerns the target T5, GST-Aq-NF-kB (Amphimedon queenslandica, UniProt A9Y5G7 2-389).
T5 sequence: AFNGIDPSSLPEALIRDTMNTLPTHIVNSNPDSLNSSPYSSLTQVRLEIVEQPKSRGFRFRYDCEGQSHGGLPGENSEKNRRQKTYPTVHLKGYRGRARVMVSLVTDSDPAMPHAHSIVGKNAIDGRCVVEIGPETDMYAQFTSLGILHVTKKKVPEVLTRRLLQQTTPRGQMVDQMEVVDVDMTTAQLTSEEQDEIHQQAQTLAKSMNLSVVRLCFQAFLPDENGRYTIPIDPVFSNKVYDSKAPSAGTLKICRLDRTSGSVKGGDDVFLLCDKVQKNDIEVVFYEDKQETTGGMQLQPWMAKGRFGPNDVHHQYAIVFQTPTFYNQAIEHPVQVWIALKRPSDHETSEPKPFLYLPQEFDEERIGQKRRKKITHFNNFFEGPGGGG

In a further assay the target is GST-Hu-p50 (Homo sapiens, UniProt P19838 7-356).
Chain of GST-Hu-p50 (P19838 7-356): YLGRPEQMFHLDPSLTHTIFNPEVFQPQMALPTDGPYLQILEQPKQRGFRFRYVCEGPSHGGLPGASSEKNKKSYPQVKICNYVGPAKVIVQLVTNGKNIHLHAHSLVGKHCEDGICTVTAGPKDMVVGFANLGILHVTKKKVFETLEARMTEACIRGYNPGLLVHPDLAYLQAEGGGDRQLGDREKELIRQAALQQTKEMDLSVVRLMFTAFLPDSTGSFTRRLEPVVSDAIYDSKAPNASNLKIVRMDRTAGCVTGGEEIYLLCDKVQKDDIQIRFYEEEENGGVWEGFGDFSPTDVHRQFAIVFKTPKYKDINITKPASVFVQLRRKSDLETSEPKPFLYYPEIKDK

As to “CCGATTAACATCAGGGGGGATACTGATGTTAATCGGGTCTTGATTCGCTTGACGCTGCTG”, the binding signal worked out at 6.78 z-score with GST-Ap-NF-kB RHD; 4.85 z-score in assay [1]; 6.57 z-score with GST-Co-NF-kB; 5.55 z-score in the assay with GST-Dm-Relish; 4.94 z-score with GST-Aq-NF-kB; 5.66 z-score with GST-Hu-p50.

As for “CCGATTAACATCAGGCCTTCCCCTGATGTTAATCGGGTCTTGATTCGCTTGACGCTGCTG”, the binding signal in the assay with GST-Ap-NF-kB RHD was 6.39 z-score; in assay [1] it was 6.79 z-score; with GST-Co-NF-kB, 2.84 z-score; with GST-Dm-Relish, 9.6 z-score; with GST-Aq-NF-kB it was 7.14 z-score; with GST-Hu-p50 it was 4.63 z-score.

For the sequence “CCGATTAACATCAGGAGACCCCCTGATGTTAATCGGGTCTTGATTCGCTTGACGCTGCTG”, the binding signal is 5.3 z-score with GST-Ap-NF-kB RHD; 3.64 z-score in assay [1]; 1.61 z-score with GST-Co-NF-kB; 5.66 z-score with GST-Dm-Relish; 6.55 z-score with GST-Aq-NF-kB; 4.1 z-score with GST-Hu-p50.

On to “CCGATTAACATCAGGGATACACCTGATGTTAATCGGGTCTTGATTCGCTTGACGCTGCTG”, for which the binding signal with GST-Ap-NF-kB RHD amounted to 2.29 z-score; in assay [1], 1.83 z-score; with GST-Co-NF-kB, 1.56 z-score; with GST-Dm-Relish, 2.76 z-score; in the assay with GST-Aq-NF-kB it was 3.45 z-score; in the assay with GST-Hu-p50 it was 2.49 z-score.

For “CCGATTAACATCAGGGACGCCCCTGATGTTAATCGGGTCTTGATTCGCTTGACGCTGCTG”, the binding signal with GST-Ap-NF-kB RHD turned out to be 6.59 z-score; in assay [1] it was 5.71 z-score; in the assay with GST-Co-NF-kB, 1.13 z-score; in the assay with GST-Dm-Relish, 7.12 z-score; with GST-Aq-NF-kB it was 7.88 z-score; in the assay with GST-Hu-p50 it was 4.5 z-score.

On to “CCGATTAACATCAGGGAGTTTACTGATGTTAATCGGGTCTTGATTCGCTTGACGCTGCTG”, for which the binding signal was 3.14 z-score with GST-Ap-NF-kB RHD; 4.14 z-score in assay [1]; 1.37 z-score with GST-Co-NF-kB; 5.53 z-score in the assay with GST-Dm-Relish; 5.6 z-score with GST-Aq-NF-kB; 4.19 z-score in the assay with GST-Hu-p50.

“CCGATTAACATCACCAAACCCCCTGATGTTAATCGGGTCTTGATTCGCTTGACGCTGCTG”: the binding signal with GST-Ap-NF-kB RHD is 6.25 z-score; in assay [1], 4.31 z-score; with GST-Co-NF-kB, 2.03 z-score; with GST-Dm-Relish it was 5.55 z-score; in the assay with GST-Aq-NF-kB, 4.31 z-score; with GST-Hu-p50 it was 6.3 z-score.

Regarding “CCGATTAACATCACAACGACCCCTGATGTTAATCGGGTCTTGATTCGCTTGACGCTGCTG”, the binding signal came to 2.27 z-score in the assay with GST-Ap-NF-kB RHD; 1.3 z-score in assay [1]; 1.28 z-score with GST-Co-NF-kB; 1.08 z-score with GST-Dm-Relish; 2.48 z-score with GST-Aq-NF-kB; 1.12 z-score in the assay with GST-Hu-p50.

In the case of “CCGATTAACATCAGGAGTGCCCCTGATGTTAATCGGGTCTTGATTCGCTTGACGCTGCTG”, the binding signal stood at 2.63 z-score with GST-Ap-NF-kB RHD; 2.03 z-score in assay [1]; 1.41 z-score in the assay with GST-Co-NF-kB; 2.25 z-score in the assay with GST-Dm-Relish; 5 z-score with GST-Aq-NF-kB; 2.25 z-score with GST-Hu-p50.

In the case of “CCGATTAACATCAAAAAACCCCATGATGTTAATCGGGTCTTGATTCGCTTGACGCTGCTG”, the binding signal in the assay with GST-Ap-NF-kB RHD was 6.53 z-score; in assay [1], 7.08 z-score; with GST-Co-NF-kB, 2.59 z-score; with GST-Dm-Relish, 9.52 z-score; with GST-Aq-NF-kB, 6.77 z-score; with GST-Hu-p50, 6.62 z-score.

Regarding “CCGATTAACATCAGGGAAATTAATGATGTTAATCGGGTCTTGATTCGCTTGACGCTGCTG”, the binding signal came to 3.37 z-score in the assay with GST-Ap-NF-kB RHD; 5.52 z-score in assay [1]; 4.18 z-score with GST-Co-NF-kB; 2.54 z-score with GST-Dm-Relish; 4.81 z-score with GST-Aq-NF-kB; 4.27 z-score in the assay with GST-Hu-p50.

On to “CCGATTAACATCAGGGGTTTTACTGATGTTAATCGGGTCTTGATTCGCTTGACGCTGCTG”, for which the binding signal was 5.39 z-score with GST-Ap-NF-kB RHD; 5.15 z-score in assay [1]; 1.49 z-score with GST-Co-NF-kB; 7.6 z-score with GST-Dm-Relish; 5.84 z-score with GST-Aq-NF-kB; 5.77 z-score with GST-Hu-p50.

For the sequence “CCGATTAACATCAATAAAATCCCTGATGTTAATCGGGTCTTGATTCGCTTGACGCTGCTG”, the binding signal with GST-Ap-NF-kB RHD is 4.23 z-score; in assay [1] it was 4.4 z-score; in the assay with GST-Co-NF-kB it was 2.13 z-score; with GST-Dm-Relish it was 6.47 z-score; with GST-Aq-NF-kB, 4.79 z-score; with GST-Hu-p50 it was 4.24 z-score.

In the case of “CCGATTAACATCAAAAAATCCCTTGATGTTAATCGGGTCTTGATTCGCTTGACGCTGCTG”, the binding signal in the assay with GST-Ap-NF-kB RHD worked out at 6.16 z-score; in assay [1], 7.58 z-score; in the assay with GST-Co-NF-kB it was 1.77 z-score; in the assay with GST-Dm-Relish, 8.1 z-score; in the assay with GST-Aq-NF-kB it was 7.46 z-score; in the assay with GST-Hu-p50, 5.47 z-score.

With “CCGATTAACATCAGGGGATATACTGATGTTAATCGGGTCTTGATTCGCTTGACGCTGCTG”, the binding signal in the assay with GST-Ap-NF-kB RHD came to 5.2 z-score; in assay [1], 4.91 z-score; in the assay with GST-Co-NF-kB it was 3.57 z-score; with GST-Dm-Relish, 7.81 z-score; with GST-Aq-NF-kB, 4.48 z-score; with GST-Hu-p50, 4.04 z-score.

Turning to “CCGATTAACATCAGGAACTCCCCTGATGTTAATCGGGTCTTGATTCGCTTGACGCTGCTG”, the binding signal in the assay with GST-Ap-NF-kB RHD was found to be 8.99 z-score; in assay [1], 7.4 z-score; with GST-Co-NF-kB, 3.87 z-score; with GST-Dm-Relish it was 7.91 z-score; in the assay with GST-Aq-NF-kB it was 8.17 z-score; in the assay with GST-Hu-p50, 5.57 z-score.

As to “CCGATTAACATCAGATAACCCCCTGATGTTAATCGGGTCTTGATTCGCTTGACGCTGCTG”, the binding signal worked out at 7.2 z-score with GST-Ap-NF-kB RHD; 5.72 z-score in assay [1]; 2.43 z-score with GST-Co-NF-kB; 6.66 z-score with GST-Dm-Relish; 6.11 z-score in the assay with GST-Aq-NF-kB; 5.79 z-score with GST-Hu-p50.

For “CCGATTAACATCACAGAGTCCCCTGATGTTAATCGGGTCTTGATTCGCTTGACGCTGCTG”, the binding signal with GST-Ap-NF-kB RHD is 6.36 z-score; in assay [1] it was 4.8 z-score; with GST-Co-NF-kB, 2.26 z-score; with GST-Dm-Relish, 5.12 z-score; in the assay with GST-Aq-NF-kB, 4.31 z-score; in the assay with GST-Hu-p50 it was 5.59 z-score.
